According to PubChem BioAssay AID1159580 (chemical genetic matrix, 2015):
Screen size: about 5,500 compounds; about 2,000 (36%) were called active. Another 18% or so got no clear call; they are omitted. Cut-off read from the data, not from the text of the source: active = normalized growth mostly below about 0.91 (no sharp cut-off); inconclusive = no clear call, values can overlap the other calls; inactive = mostly above about 0.92. The list shows a part of the results.

Experiment: chemical genetic growth profiling, strain panel (AID 1159580);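 note: tested at 20 µM; growth read once vehicle control cultures reached saturation at 30 °C; 1 = growth at the plate median or of vehicle wells; lower values mean less growth of the strain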
Settings: growth OD

Measured: normalized growth

CC1(C)C2CC(=O)[C@]3(C)C(CC[C@@]4(C)[C@H](c5ccoc5)OC(=O)[C@H]5O[C@]543)[C@@]2(C)C=C[C@@H]1O (some centres not stated)
inactive: S. cerevisiae deletion strains, locus YBR021W, strain FUR4, stronger effect = lower value 0.944 | S. cerevisiae deletion strains, locus YBR229C, strain ROT2, stronger effect = lower value 1.02 | S. cerevisiae deletion strains, locus YCL029C, strain bik1, stronger effect = lower value 1 | S. cerevisiae deletion strains, locus YDL035C, strain GPR1, stronger effect = lower value 1.02 | S. cerevisiae deletion strains, locus YDL074C, strain BRE1, stronger effect = lower value 1.01 | S. cerevisiae deletion strains, locus YDL101C, strain DUN1, stronger effect = lower value 0.994 | S. cerevisiae deletion strains, locus YDL134C, strain PPH21, stronger effect = lower value 0.982 | S. cerevisiae deletion strains, locus YDL185W, strain tfp1, stronger effect = lower value 1.01 | S. cerevisiae deletion strains, locus YDL192W, strain arf1, stronger effect = lower value 1.01 | S. cerevisiae deletion strains, locus YDR101C, strain arx1, stronger effect = lower value 0.993 | S. cerevisiae deletion strains, locus YDR150W, strain NUM1, stronger effect = lower value 1.01 | S. cerevisiae deletion strains, locus YDR162C, strain NBP2, stronger effect = lower value 1.01 | S. cerevisiae deletion strains, locus YDR318W, strain mcm21, stronger effect = lower value 0.99 | S. cerevisiae deletion strains, locus YDR388W, stronger effect = lower value 1.01 | S. cerevisiae deletion strains, locus YDR502C, strain sam2, stronger effect = lower value 0.967 | S. cerevisiae deletion strains, locus YEL061C, strain CIN8, stronger effect = lower value 1.01 | S. cerevisiae deletion strains, locus YER110C, stronger effect = lower value 0.986 | S. cerevisiae deletion strains, locus YER155C, strain BEM2, stronger effect = lower value 1.01 | S. cerevisiae deletion strains, locus YER167W, strain BCK2, stronger effect = lower value 1.02 | S. cerevisiae deletion strains, locus YGL078C, strain dbp3, stronger effect = lower value 0.981 | S. cerevisiae deletion strains, locus YGL086W, strain mad1, stronger effect = lower value 0.989 | S. cerevisiae deletion strains, locus YGL248W, strain PDE1, stronger effect = lower value 0.998 | S. cerevisiae deletion strains, locus YGR135W, strain pre9, stronger effect = lower value 0.931 | S. cerevisiae deletion strains, locus YGR252W, strain gcn5, stronger effect = lower value 0.844 | S. cerevisiae deletion strains, locus YHR030C, strain SLT2, stronger effect = lower value 1.02 | S. cerevisiae deletion strains, locus YHR079C, strain IRE1 (second series), stronger effect = lower value 0.99 | S. cerevisiae deletion strains, locus YHR094C, strain hxt1, stronger effect = lower value 0.999 | S. cerevisiae deletion strains, locus YHR129C, strain ARP1, stronger effect = lower value 1.01 | S. cerevisiae deletion strains, locus YHR200W, strain rpn10, stronger effect = lower value 0.975 | S. cerevisiae deletion strains, locus YIL066C, strain RNR3, stronger effect = lower value 1.04 | S. cerevisiae deletion strains, locus YIL073C, strain SPO22, stronger effect = lower value 1.02 | S. cerevisiae deletion strains, locus YIL125W, strain kgd1, stronger effect = lower value 0.995 | S. cerevisiae deletion strains, locus YIR030C, strain dcg1, stronger effect = lower value 0.996 | S. cerevisiae deletion strains, locus YJL095W, strain BCK1, stronger effect = lower value 1 | S. cerevisiae deletion strains, locus YJL134W, strain LCB3, stronger effect = lower value 1.01 | S. cerevisiae deletion strains, locus YJL168C, strain set2, stronger effect = lower value 0.993 | S. cerevisiae deletion strains, locus YJL187C, strain SWE1 (second series), stronger effect = lower value 0.981 | S. cerevisiae deletion strains, locus YJR043C, strain POL32, stronger effect = lower value 1.03 | S. cerevisiae deletion strains, locus YKL009W, strain mrt4, stronger effect = lower value 0.988 | S. cerevisiae deletion strains, locus YKL068W, stronger effect = lower value 1.01 | S. cerevisiae deletion strains, locus YKL085W, strain MDH1 (second series), stronger effect = lower value 1.01 | S. cerevisiae deletion strains, locus YKL085W, strain MDH1, stronger effect = lower value 1.01 | S. cerevisiae deletion strains, locus YKR001C, strain vps1, stronger effect = lower value 1 | S. cerevisiae deletion strains, locus YLR039C, strain RIC1, stronger effect = lower value 1.18 | S. cerevisiae deletion strains, locus YLR058C, strain SHM2, stronger effect = lower value 0.996 | S. cerevisiae deletion strains, locus YLR102C, strain apc9, stronger effect = lower value 1 | S. cerevisiae deletion strains, locus YLR262C, strain YPT6, stronger effect = lower value 1.16 | S. cerevisiae deletion strains, locus YLR268W, strain sec22, stronger effect = lower value 1 | S. cerevisiae deletion strains, locus YLR330W, strain CHS5, stronger effect = lower value 1 | S. cerevisiae deletion strains, locus YLR371W, strain rom2, stronger effect = lower value 1.01 | S. cerevisiae deletion strains, locus YLR418C, strain cdc73, stronger effect = lower value 0.936 | S. cerevisiae deletion strains, locus YML016C, strain PPZ1, stronger effect = lower value 1.03 | S. cerevisiae deletion strains, locus YML032C, strain rad52, stronger effect = lower value 0.998 | S. cerevisiae deletion strains, locus YML124C, strain tub3, stronger effect = lower value 0.995 | S. cerevisiae deletion strains, locus YMR078C, strain ctf18, stronger effect = lower value 0.998 | S. cerevisiae deletion strains, locus YMR223W, strain ubp8, stronger effect = lower value 0.97 | S. cerevisiae deletion strains, locus YMR263W, strain SAP30, stronger effect = lower value 0.986 | S. cerevisiae deletion strains, locus YMR307W, strain GAS1, stronger effect = lower value 1.1 | S. cerevisiae deletion strains, locus YNL067W, strain RPL9B, stronger effect = lower value 0.97 | S. cerevisiae deletion strains, locus YNL128W, strain TEP1, stronger effect = lower value 1.02 | S. cerevisiae deletion strains, locus YNL233W, strain BNI4, stronger effect = lower value 0.975 | S. cerevisiae deletion strains, locus YNL250W, strain rad50, stronger effect = lower value 0.986 | S. cerevisiae deletion strains, locus YNL271C, strain bni1, stronger effect = lower value 1 | S. cerevisiae deletion strains, locus YNL298W, strain CLA4, stronger effect = lower value 1.01 | S. cerevisiae deletion strains, locus YNL307C, strain MCK1, stronger effect = lower value 1 | S. cerevisiae deletion strains, locus YNL322C, strain KRE1, stronger effect = lower value 1.01 | S. cerevisiae deletion strains, locus YNR052C, strain pop2, stronger effect = lower value 0.967 | S. cerevisiae deletion strains, locus YOL012C, strain htz1 1.21 | S. cerevisiae deletion strains, locus YOL147C, strain pex11, stronger effect = lower value 0.993 | S. cerevisiae deletion strains, locus YOR061W, strain CKA2, stronger effect = lower value 1.02 | S. cerevisiae deletion strains, locus YOR069W, strain VPS5, stronger effect = lower value 1 | S. cerevisiae deletion strains, locus YOR136W, strain idh2, stronger effect = lower value 0.985 | S. cerevisiae deletion strains, locus YOR144C, strain elg1, stronger effect = lower value 1 | S. cerevisiae deletion strains, locus YOR184W, strain ser1, stronger effect = lower value 0.993 | S. cerevisiae deletion strains, locus YOR316C, strain cot1, stronger effect = lower value 1.01 | S. cerevisiae deletion strains, locus YPL241C, strain CIN2, stronger effect = lower value 1.01 | S. cerevisiae deletion strains, locus YPR119W, strain clb2, stronger effect = lower value 0.997 | S. cerevisiae deletion strains, locus YPR141C, strain kar3, stronger effect = lower value 1.01 | S. cerevisiae deletion strains, locus YPR163C, strain tif3, stronger effect = lower value 0.987 | S. cerevisiae deletion strains, locus YPR167C, strain met16, stronger effect = lower value 0.985 | S. cerevisiae deletion strains, strain wtn01, stronger effect = lower value 0.998 | S. cerevisiae strains, strain wild type, stronger effect = lower value 1.01
